Read-out in assay [1]: Cytochrome P450 (CYP1A1), CYP1A1 (gene 1543)
The assay is described as follows: LTEA_HepaRG_CYP1A1: Life Technologies and Expression Analysis (LTEA) Assay for Cytochrome P450 (CYP1A1) using HepaRG (AID 2283454). Conditions: mRNA level, 48 h; actives raise or lower the signal. An outline of the steps:
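Differentiated human HepaRG cells, after 48 h plating, exposed in duplicate for 48 h in serum-free induction medium to 8 half-log concentrations up to 100 uM in 0.5% DMSO. CYP1A1 mRNA by qRT-PCR, normalized to ACTB/GAPDH/POLR2A; bidirectional fit versus DMSO.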

Read-out in assay [2]: CFLAR gene, CFLAR (gene 8837)
The assay is described as follows: LTEA_HepaRG_CFLAR: Life Technologies and Expression Analysis (LTEA) Assay for CFLAR gene using HepaRG (AID 2283455). To be noted: mRNA level, 48 h; actives raise or lower the signal. The essentials: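 Gain- or loss-of-signal changes in CFLAR transcript were fitted bidirectionally relative to 0.5% DMSO. Cells (HepaRG, duplicate wells) were dosed for 48 h across eight half-log concentrations topping at 100 uM; quantitation by TaqMan qRT-PCR.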

Read-out in assay [3]: Forkhead box O1 (FOXO1), FOXO1 (gene 2308)
Nature of the assay: LTEA_HepaRG_FOXO1: Life Technologies and Expression Analysis (LTEA) Assay for Forkhead box O1 (FOXO1) using HepaRG (AID 2283456). Conditions: mRNA level, 48 h; actives raise or lower the signal. An outline of the steps: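 Using one lot of HepaRG hepatic cells kept in 0.5% DMSO, the team applied test chemicals in duplicate, half-log dilutions from 100 uM, for 48 h. Expression, normalised to ACTB/GAPDH/POLR2A, was compared with vehicle in either direction.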

The nature of assay [4]: CEETOX_H295R_TESTO: CeeTox H295R High-throughput Steroidogenesis Assay for Testosterone (TESTO) (AID 2283457). Conditions: actives raise or lower the signal. The essentials:
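H295R adrenal cells, passage ≤10, exposed to chemicals for 48 h. Testosterone in medium measured by MTBE extraction and HPLC-MS/MS against a 7-point standard curve. Bidirectional fit versus DMSO; MTT viability checked in the same wells.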

Read-out in assay [5]: growth arrest and DNA damage 45 (GADD45A), GADD45A (gene 1647)
The assay is described as follows: LTEA_HepaRG_GADD45A: Life Technologies and Expression Analysis (LTEA) Assay for growth arrest and DNA damage 45 (GADD45A) using HepaRG (AID 2283458). To be noted: mRNA level, 48 h; actives raise or lower the signal. An outline of the steps:
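HepaRG, 48 h exposure, 8 conc. (top 100 uM, half-log steps), 0.5% DMSO vehicle, duplicates. Read-out: qRT-PCR mRNA level, housekeeping-normalized (ACTB/GAPDH/POLR2A). Curves fit bidirectionally vs DMSO baseline.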

Read-out in assay [6]: Forkhead box O3 (FOXO3), FOXO3 (gene 2309)
The assay is described as follows: LTEA_HepaRG_FOXO3: Life Technologies and Expression Analysis (LTEA) Assay for Forkhead box O3 (FOXO3) using HepaRG (AID 2283459). To be noted: mRNA level, 48 h; actives raise or lower the signal. The essentials: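 Gene-expression endpoint: FOXO3 transcript level by qRT-PCR in HepaRG cultures treated 48 h with chemicals up to 100 uM (half-log, 0.5% DMSO vehicle).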

Read-out in assay [7]: ABC Transporter (ABCB1), ABCB1 (gene 5243)
The assay is described as follows: LTEA_HepaRG_ABCB1: Life Technologies and Expression Analysis (LTEA) Assay for ABC Transporter (ABCB1) using HepaRG (AID 2283460). Conditions: mRNA level, 48 h; actives raise or lower the signal. An outline of the steps:
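Human liver HepaRG line treated 48 h with up to 100 uM compound (eight half-log points, 0.5% DMSO); ABCB1 mRNA change fitted bidirectionally against DMSO controls.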

Read-out in assay [8]: growth arrest and DNA damage 45 (GADD45B), GADD45B (gene 4616)
The assay is described as follows: LTEA_HepaRG_GADD45B: Life Technologies and Expression Analysis (LTEA) Assay for growth arrest and DNA damage 45 (GADD45B) using HepaRG (AID 2283461). Conditions: mRNA level, 48 h; actives raise or lower the signal. The essentials: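 Differentiated human HepaRG cells in serum-free induction medium exposed 48 h in duplicate to eight concentrations, top 100 uM, half-log steps, 0.5% DMSO. GADD45B mRNA by TaqMan qRT-PCR, normalized to ACTB, GAPDH, POLR2A; bidirectional fit versus DMSO.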

Read-out in assay [9]: ABC Transporter (ABCC3), ABCC3 (gene 8714)
Nature of the assay: LTEA_HepaRG_ABCC3: Life Technologies and Expression Analysis (LTEA) Assay for ABC Transporter (ABCC3) using HepaRG (AID 2283462). Conditions: mRNA level, 48 h; actives raise or lower the signal. An outline of the steps: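 Differentiated human HepaRG cells exposed 48 h in serum-free induction medium, 0.5% DMSO vehicle, 8-point half-log series to 100 uM in duplicate. ABCC3 mRNA by qRT-PCR, normalised to ACTB, GAPDH, POLR2A; bidirectional fit vs DMSO.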

Read-out in assay [10]: ABC Transporter (ABCB11), ABCB11 (gene 8647)
Nature of the assay: LTEA_HepaRG_ABCB11: Life Technologies and Expression Analysis (LTEA) Assay for ABC Transporter (ABCB11) using HepaRG (AID 2283463). To be noted: mRNA level, 48 h; actives raise or lower the signal. The essentials:
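Using HepaRG cultures held in 0.5% DMSO, chemicals were tested at half-log dilutions from 100 uM for 48 h. Induction or suppression of ABCB11 mRNA, normalized to ACTB, GAPDH and POLR2A, was fitted bidirectionally against vehicle.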

Activity calls are given as the source filed them. The calls were made as follows: active = hit-call score of the fitted dose curve at least 0.9, where 1 is the maximum; inactive = score below 0.9.

The text below walks through data of PubChem BioAssay (EPA / NIEHS).

In the case of `CNC(=O)Oc1cccc2c1OC(C)(C)C2`, the AC50 (as a rule, the concentration giving half of the maximal activity seen) is 50 µM (active) in assay [1], 0.0409 µM (active) in [5] and 50 µM (active) in [8]. In addition, the molecule was classed as inactive in assay [2], in assay [3], in assay [4], in [6], in assay [7] and in assay [9].

`CCOC(=O)[C@]1(c2ccccc2)Oc2ccccc2[C@@H]1N`: the AC50 was 13 µM (active) in [1]; 83.3 µM (active) in assay [3]; 76.2 µM (active) in assay [5]; 76.8 µM (active) in assay [8]; 78.7 µM (active) in assay [10]. In addition, the molecule was classed as inactive in assay [2], in assay [6], in [7] and in assay [9].

Regarding `c1ccc(N=Nc2ccccc2)cc1`, in assay [1], the AC50 was 36.6 µM (active). Further, the molecule was called inactive in assay [2], in assay [3], in assay [5], in assay [6], in assay [7] and in assay [8]. Besides, the outcome in assay [9] was inactive.

With `Cc1ccc(N)cc1`, the result in assay [1], in [2], in [3], in assay [5], in [6] and in assay [7] was inactive. The molecule was classed as inactive in assay [8] and in [9].

Take `CN(C)c1ccccc1`: the AC50 in assay [1] was 63.3 µM (active). Further, the molecule was called inactive in assay [2], in assay [3], in assay [5], in [6], in [7] and in [8]. Moreover, the result in assay [9] was inactive.

In the case of `CCCCOC(=O)c1ccccc1C(=O)OCc1ccccc1`, in [1], the AC50 was 15.1 µM (active). For the same molecule, the molecule was called inactive in assay [2], in assay [3], in assay [5], in [6], in assay [7] and in assay [8]. Besides, in assay [9], the outcome was inactive.

On to `c1ccc(C2CO2)cc1` (stereo not drawn), for which the call in assay [1], in [2], in assay [3], in [5], in [6] and in assay [7] was inactive. Also, the outcome in assay [8] and in assay [9] was inactive.

`O=C(N[C@H](c1ccccc1)[C@@H]1CN2CCC1CC2)c1c(Cl)ccc(C(F)(F)F)c1Cl`: the half-maximal activity concentration (AC50) in assay [1] was 11 µM (active); in assay [2] it was 82.4 µM (active); in [3], 74.5 µM (active); in [5], 46.2 µM (active); in assay [7], 13.5 µM (active); in assay [8], 46.2 µM (active). Moreover, in assay [9], the AC50 is 36.3 µM (active). For the same molecule, the call in assay [6] and in assay [10] was inactive.

Take `Cc1cccc(N)c1N`: the AC50 in [1] is 6.92 µM (active); in assay [2], 50 µM (active); in assay [6], 50 µM (active); in assay [8], 64 µM (active); in assay [10], 62.6 µM (active). The molecule was called inactive in assay [3], in [5], in [7] and in assay [9].

Consider `CCC[CH2][Sn]([Cl])([CH2]CCC)[CH2]CCC`, for which the AC50 in assay [1] was 2.35 µM (active); in assay [2], 4.12 µM (active); in assay [3] it was 18.8 µM (active); in assay [5], 50 µM (active); in [7], 3.21 µM (active); in assay [10], 2.06 µM (active). For the same molecule, the molecule was called inactive in assay [6], in [8] and in assay [9].

With `COc1cc(C=O)cc2c1[C@H](COC(N)=O)[C@]1(OC(C)=O)ON2C[C@H]2[C@@H]1N2C(C)=O`, the concentration at half-maximal activity (AC50) is 4.09 µM (active) in assay [1]; 3.75 µM (active) in assay [3]; 0.579 µM (active) in assay [5]; 3.8 µM (active) in [6]; 24.3 µM (active) in assay [7]; 92.3 µM (active) in assay [8]. Moreover, the AC50 in assay [9] was 9.99 µM (active).

For `OCCOCCO`, the molecule was classed as inactive in [1], in [3], in assay [5], in assay [6], in assay [7] and in assay [8]. The molecule was called inactive in assay [9].

As to `OCCCl`, the molecule was classed as inactive in [1], in assay [3], in [5], in [6], in assay [7] and in [8]. Also, in assay [9], the molecule was classed as inactive.

As to `CC(C)(OOC(C)(C)c1ccccc1)c1ccccc1`, the AC50 in [1] and in assay [8] was 50 µM (active) each time. Moreover, the molecule was called inactive in assay [3], in [5], in assay [6], in [7] and in assay [9].

In the case of `CC(C)(C)OOC(C)(C)CCC(C)(C)OOC(C)(C)C`, in assay [1], the concentration at half-maximal activity (AC50) is 64.2 µM (active). Moreover, the molecule was called inactive in assay [2], in assay [5], in [6], in assay [7], in assay [8] and in [9]. For the same molecule, the molecule was called inactive in assay [10].

Regarding `Cc1ccc(N)c(N)c1`, in [1], the AC50 is 40.2 µM (active). Further, the molecule was called inactive in [2], in assay [3], in assay [5], in [6], in [7] and in assay [8]. Moreover, in assay [10], the molecule was classed as inactive.

As to `Nc1ccc(Cc2ccc(N)cc2)cc1`, the AC50 in [1] is 32.3 µM (active). The molecule was classed as inactive in [2], in [3], in assay [5], in assay [6], in [7] and in [8]. The call in [9] and in assay [10] was inactive.

On to `Oc1ccccc1Cl`, for which the molecule was called inactive in assay [1], in assay [3], in assay [5], in assay [6], in assay [7] and in assay [8]. In addition, the outcome in [9] was inactive.

On to `C[N+](C)(C)CC1CO1` (stereo not drawn), for which, in assay [1], the AC50 is 50 µM (active). Also, the outcome in assay [2], in assay [3], in [5], in assay [6], in assay [7] and in [8] was inactive. The outcome in assay [9] and in assay [10] was inactive.

As for `CN(C)c1ccc(C(=O)c2ccc(N(C)C)cc2)cc1`, the AC50 in [1] is 14.6 µM (active). In addition, the result in assay [2], in assay [3], in assay [5], in assay [6], in [7] and in [8] was inactive. Besides, the molecule was classed as inactive in [9] and in [10].
